Test results as given in PubChem BioAssay AID1159580 (chemical genetic matrix, 2015).
The campaign covered roughly 5,500 compounds. About 2,000 (36%) were called active. About 18% were inconclusive and are not listed. No stated cut-off is given here; in the data, active means normalized growth mostly below about 0.91 (no sharp cut-off); inconclusive means no clear call, values can overlap the other calls; inactive means mostly above about 0.92. The list shows a part of the results.

Experiment: chemical genetic growth profiling, strain panel (AID 1159580);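 further: tested at 20 µM; growth read once vehicle control cultures reached saturation at 30 °C; 1 = growth at the plate median or of vehicle wells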
Conditions: S. cerevisiae deletion strains, growth OD

Measured: normalized growth

COc1ccc2c(c1)c(CC(=O)O)c(C)n2Cc1ccc(F)cc1
inactive: locus YAL040C, strain CLN3, stronger effect = lower value 0.985 | locus YCL061C, strain MRC1 (second series), stronger effect = lower value 1.01 | locus YDR363W, strain ESC2, stronger effect = lower value 1 | locus YER002W, strain NOP16, stronger effect = lower value 0.999 | locus YGR078C, strain PAC10, stronger effect = lower value 1.01 | locus YMR307W, strain GAS1, stronger effect = lower value 0.99 | locus YNL128W, strain TEP1, stronger effect = lower value 0.993 | locus YNL175C, strain NOP13, stronger effect = lower value 1 | locus YNL197C, strain WHI3, stronger effect = lower value 0.991 | locus YNL224C, strain SQS1, stronger effect = lower value 0.985 | locus YNL322C, strain KRE1, stronger effect = lower value 1.01 | locus YOR083W, strain WHI5 (second series), stronger effect = lower value 1.02 | locus YPL055C, strain LGE1, stronger effect = lower value 1.01 | locus YPL241C, strain CIN2, stronger effect = lower value 1.01
